For 40 molecules, Potency results are on record in PubChem BioAssay (Tox21).

Results filed as inconclusive are left out. Entries that show only a call come without a potency. Calls of active or inactive are those of the source. Calls follow the shape of the dose curve; as a rule, active = well fitted activation curve with a large enough effect in the repeat runs; inconclusive = weak or mixed curves; inactive = flat fitted curve, though single readings scatter.
Potency is read from the fitted curve at half-maximal effect.

This experiment in a line: A CellTox Green Cytotoxicity Assay to monitor cytotoxicity in HEK293 cells - 32 hour (AID 1224881). Also: nearly all actives have a fitted effect of over 40% in size. Particulars: CellTox Green fluorescence; series mostly up to 76.8 µM. From the text:
National Center for Advancing Translational Sciences [NCATS]
NIH Chemical Genomics Center [NCGC]
U.S. Environmental Protection Agency [EPA]
National Institutes of Environmental Health Sciences [NIEHS]
National Toxicology Program [NTP]
Cell-based models are critical for drug discovery. Determining the natural cytotoxic effects resulting from test compounds is an essential research activity. A CellTox Green Cytotoxicity Assay to monitor cytotoxicity in real time of continues cell culture during 40 hours of the compound treatment was used to screen Tox21 10K library compounds in Hek293 cells. CellTox Green Cytotoxicity Assay is a nonlytic, homogeneous, biofluorescent method to measure cytotoxicity in cell culture after experimental manipulation. The assay system uses a proprietary asymmetric cyanine dye that is excluded from viable cells but preferentially stains the dead cell's DNA. […] Viable cells produce no appreciable increases in fluorescence. Therefore, the fluorescence signal produced by the binding interaction with dead cell DNA is proportional to cytotoxicity.
The mixture of Hek293 cell suspension and reagents were dispensed at 600cells/6 ul/well in 1536-well tissue culture treated black solid bottom plates using a Multidrop dispenser. After the assay plates were incubated at a 37 C/5% CO2 incubator for 5 hours, 23 nL of compounds dissolved in DMSO, positive and negative controls was transferred to the assay plate by a pintool work station. The plates were incubated at 37 C for 40 hours. The fluorescence intensity were measured at 0h, 8h, 16h, 24h, 32h and 40h time points using ViewLux plate reader during compound treatment.
As for `O=C(O)CCc1nc(-c2ccccc2)c(-c2ccccc2)o1`, the Potency entry was “inactive”. The value for `CC(C)=CC(=O)C=C(C)C` was “inactive”. For `CC1CC(C)C(=O)C1=O` (stereo not given), the Potency entry is “inactive”. For the molecule `Oc1c(I)cc(I)c2cccnc12`, the Potency entry is “inactive”. The entry for `CC1=C(Br)C(=O)C(Br)=C/C1=C(/c1ccccc1S(=O)(=O)O)c1cc(Br)c(O)c(Br)c1C` is “inactive”; for `CC1CC(OC(=O)C(O)c2ccccc2)CC(C)(C)N1C` (stereo not given) it is “inactive”; for `CCn1cc(C(=O)O)c(=O)c2cc(F)c(N3CCNCC3)cc21` it is “inactive”.

Turning to `CC(C)C[C@H](NC(=O)[C@H](CCc1ccccc1)NC(=O)CN1CCOCC1)C(=O)N[C@@H](Cc1ccccc1)C(=O)N[C@@H](CC(C)C)C(=O)[C@@]1(C)CO1`, the Potency was 0.301 µM (active). The value for `O=C(O)CCCCCCCCCCCBr` was “inactive”; that for `Cc1cc(C)c(N)cc1C` was “inactive”; that for `C[C@]1(Cn2ccnn2)[C@H](C(=O)O)N2C(=O)C[C@H]2S1(=O)=O` was “inactive”.

As for `O[C@@H]1CO[C@H]2[C@@H]1OC[C@@H]2O`, the Potency entry is “inactive”. The value for `CCCCCC[C@@H](O)C/C=C\CCCCCCCC(=O)OCC(O)CO` (stereo not given in full) was “inactive”. Take `CCCCCCNC(=O)n1cc(F)c(=O)[nH]c1=O`: the Potency result is “inactive”.

`CCOC(=O)c1ccc(O)c(O)c1`: the Potency result is “inactive”. The entry for `CCOC(=O)/C=C/C(=O)OCC` is “inactive”; for `OC1(c2ccccc2)CCNCC1` it is “inactive”.

On to `CCC1CO1` (stereo not given), for which the Potency entry was “inactive”. On to `O=C(OC(=O)c1ccccc1)c1ccccc1`, for which the Potency result was “inactive”. As to `CCCCCCCC/C=C\CCCCCCCCCCCC(=O)O`, the Potency entry was “inactive”. Consider `CS(=O)(=O)c1ccc(-c2cn3ccccc3n2)cc1`, for which the Potency entry was “inactive”.

As to `O=c1[nH]ncc2ccccc12`, the Potency entry is “inactive”. On to `COc1cc(C(=O)NC2CCN(C)CC2)ccc1Nc1ncc2c(n1)N(C1CCCC1)CC(F)(F)C(=O)N2C`, for which the Potency was 35.7 µM (active). As for `NCCNCCO`, the Potency result was “inactive”. Turning to `CC(C)=CCC/C(C)=C/CC/C(C)=C/C(=O)OCC(=O)[C@@]1(O)CC[C@H]2[C@@H]3CCC4=CC(=O)C=C[C@]4(C)[C@H]3[C@@H](O)C[C@@]21C`, the Potency result was “inactive”. Regarding `c1ccc2c(c1)CCc1ccccc1N2`, the Potency was 49.2 µM (active). The entry for `Brc1cc(Br)c(Oc2cc(Br)c(Br)cc2Br)cc1Br` is “inactive”.

For the molecule `Cc1cccc(O)c1N`, the Potency entry was “inactive”. The entry for `OC(CCN1CCCC1)(c1ccccc1)C1CCCCC1` (stereo not given) is “inactive”. With `CCOc1ccccc1O[C@H](c1ccccc1)[C@H]1CNCCO1`, the Potency entry is “inactive”. As to `C[C@@H](O)[C@H]1C(=O)N2C(C(=O)O)=C([C@H]3CCCO3)S[C@H]12`, the Potency result is “inactive”. For the molecule `CCC(C)COC(C)=O` (stereo not given), the Potency entry is “inactive”. For `C=C1CCC2CC1C2(C)C` (stereo not given), the Potency result is “inactive”.

For the molecule `CCOc1cccc(-n2cc(C(=O)N3CCN(c4cc(C(=O)O)c5ccccc5c4)CC3)nc2-c2ccc(C)cc2)c1`, the Potency entry was “inactive”. As for `CCOC(=O)C1=C(C)NC(C)=C(C(=O)OC)C1c1cccc(Cl)c1Cl` (stereo not given), the Potency result is “inactive”. As to `Cc1ccco1`, the Potency result is “inactive”. Turning to `CC1=C(CC=O)C(C)(C)CCC1`, the Potency entry is “inactive”. `Cc1ccc2c(Br)cc(Br)c(O)c2n1`: the Potency result was “inactive”. In the case of `CN(C)CCN1C(=O)c2ccccc2N(C)c2ccccc21`, the Potency result was “inactive”. The value for `O=C(/C=C/c1ccc(O)c(O)c1)O[C@@H]1C[C@@](OC(=O)/C=C/c2ccc(O)c(O)c2)(C(=O)O)C[C@@H](O)[C@@H]1O` was “inactive”.
